Only some compounds are listed: those with a hit (about 17% of all), similar ones and a draw of the others.
TGFb SMAD3 inh: TGF-b pathway inhibition | HepG2 CAGA-GFP TGF-b/SMAD3 reporter, GFP fluorescence, 18 h; TGF-beta stimulated, 500 pg/mL final | Potency, µM (series often up to 46.1 µM), without a hit: at the top dose activity, negative = inhibition, hits mostly inhibitors | hit rate 1.2% among 410,000 | AID 588855; also: % is scaled to controls: 0 for no effect and ±100 for the full control effect; nearly all actives have a fitted effect of over 65% in size
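Inhibition was scored as loss of TGF-beta-induced (500 pg/mL final, 18 hours, 37 degrees C) GFP in HEPG2 cells carrying a CAGA-GFP reporter, in DMEM with 1% FBS. Well GFP was summed per cell; Activity was normalised to unstimulated and stimulated DMSO wells, then concentration-response fitting.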
ATXN viability: cell viability loss in ATXN counter-screen; S2 cells (HEK-293 line with an ATXN2-luciferase reporter) viability, CellTiter-Fluor protease fluorescence, 24 h; Potency, µM (top dose mostly 56.7 µM), hits mostly cytotoxic; hit rate 0.49% among 400,000; also: nearly all actives have a fitted effect of over 40% in size
ATXN2 expr inh: inhibitors of ATXN2 expression; HEK-293 ATXN2-luciferase reporter, luminescence, 24 h; Potency, µM (doses to about 57 µM), for inactives: at the top dose activity change, negative = inhibition, usual class: inhibitors; hit rate 0.72% among 360,000; also: % is scaled to controls: 0 for no effect and ±100 for the full control effect; nearly all actives have a fitted effect of over 55% in size
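ATXN2-luciferase reporter cells (luciferase flanked by upstream and downstream ATXN2 gene portions) were treated 24 h at 37 °C with compounds at up to 57 uM. SteadyGlo luminescence gave expression; GF-AFC fluorescence gave viability.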
HepG2 tox: kills HepG2 cells in TGF-b inhibitor counter-screen. hit rate 0.76% among 410,000. HepG2 CAGA-GFP viability, ATP luminescence, 18 h. AID 588856. Potency, µM (top dose mostly 46.1 µM), inactives show top-dose activity change, negative = cytotoxicity, actives largely listed as cytotoxic
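HepG2 CAGA-GFP cells (1000/well, DMEM with 1% FBS) received compound, then TGF-beta at 500 pg/mL final, and were incubated 18 hours at 37 degrees C. Viability was read by CellTiter-Glo luminescence. Media-only wells were set as complete cell-killing and DMSO as no toxicity.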
TDP1 cell noCPT: qHTS for Inhibitors of human tyrosyl-DNA phosphodiesterase 1 (TDP1): qHTS in cells in absence of CPT | AID 686978, 2013 | hit rate 15% among 420,000 | DT40 Tdp1-/- hTDP1 cells, no CPT, ATP luminescence, 48 h | Potency, µM (doses to about 46.2 µM), for inactives: at the highest dose activity change, negative = growth inhibition, most hits filed as inhibitors; also: % is scaled to controls: 0 for no effect and ±100 for the full control effect; nearly all actives have a fitted effect of over 55% in size
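Cells were dispensed at 400 per well, compounds added by pin tool, plates incubated ≥48 hr at 37 °C, then CellTiter-Glo added for 30 min at room temperature before luminescence reading. Line: DT40 Tdp1-/- complemented with hTDP1; camptothecin omitted.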
DT40 TDP1 CPT: DT40-hTDP1 cell growth loss with CPT; chicken DT40 Tdp1-/-;hTDP1 cells + 20 nM CPT, ATP luminescence, 48 h; Potency, µM (highest dose often 46.2 µM), for the others: at the highest dose activity change, negative = growth inhibition, actives largely listed as inhibitors; AID 686979; hit rate 12% among 420,000; also: % is scaled to controls: 0 for no effect and ±100 for the full control effect; nearly all actives have a fitted effect of over 55% in size
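Chicken DT40 Tdp1-/- cells stably complemented with human TDP1 were seeded at 400 cells/well in medium containing 20 nM camptothecin, exposed to pin-transferred compounds, and grown at 37 °C for at least 48 hr. Viability was read as ATP luminescence.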
* = called active by the depositor. Calls follow the shape of the dose curve; as a rule, active = well fitted curve in the direction sought with a large enough effect; inconclusive = small, poorly fitted or top-dose-only effect, or another doubt; inactive = no such curve, though single readings can be large; an effect the other way counts as inactive or inconclusive. Potency is read from the fitted curve at half-maximal effect.

For Cc1cccc(N2CCN(C(=O)CCCn3c(=O)[nH]c4ccsc4c3=O)CC2)c1C the results were TGFb SMAD3 inh -11%, ATXN viability inconclusive, ATXN2 expr inh 5%, HepG2 tox -4%, TDP1 cell noCPT inconclusive and DT40 TDP1 CPT 21µM*.
Screening Cc1ccccc1NC(=O)CN1C(=O)C2C3CC(C(Br)C3Br)C2C1=O (centres undefined) returned TGFb SMAD3 inh -22%, ATXN viability inactive, ATXN2 expr inh 4%, HepG2 tox 1%, TDP1 cell noCPT 16µM* and DT40 TDP1 CPT inconclusive.
For COc1ccc(-c2cc3ccccc3s2)cc1[C@H]1[C@H]2C=CC[C@@H](C)[C@@H]2C(=O)N1Cc1ccccc1 the results were TGFb SMAD3 inh 6%, ATXN viability inactive, ATXN2 expr inh 54%, HepG2 tox -3%, TDP1 cell noCPT 18µM* and DT40 TDP1 CPT inconclusive.
`CC(C)OC(=O)c1cc(NC(=S)Nc2ccc([N+](=O)[O-])cc2)cc(C(=O)OC(C)C)c1` gave TGFb SMAD3 inh -6%, ATXN2 expr inh inconclusive, HepG2 tox -11%, TDP1 cell noCPT 12µM* and DT40 TDP1 CPT 9.2µM*.
`O=C(COC(=O)c1cc(S(=O)(=O)N2CCOCC2)c(Cl)cc1Cl)NCc1ccco1` gave TGFb SMAD3 inh 9%, ATXN viability inactive, ATXN2 expr inh 1%, HepG2 tox 0%, TDP1 cell noCPT 1% and DT40 TDP1 CPT 11%.
For CC#CC[N+](C)(C)CCCCCCCC the results were TGFb SMAD3 inh 16%, ATXN viability inactive, ATXN2 expr inh -15%, HepG2 tox 2%, TDP1 cell noCPT 9.2µM* and DT40 TDP1 CPT 12µM*.
For CCN(CC)CCn1c(=O)n(-c2ccc(Cl)cc2)c(=O)c2c3c(sc21)CN(C)CC3 the results were TGFb SMAD3 inh 0%, ATXN viability inconclusive, ATXN2 expr inh inconclusive, HepG2 tox -5%, TDP1 cell noCPT 21µM* and DT40 TDP1 CPT 29µM*.
`N#Cc1ccccc1NC(=O)Nc1ccc(Cl)cc1` gave TGFb SMAD3 inh 9%, ATXN viability inactive, ATXN2 expr inh 13%, HepG2 tox -8%, TDP1 cell noCPT -8% and DT40 TDP1 CPT 4%.
For CCOc1ccc(CCNC(=O)CN2N=C(c3ccccc3)CCC2=O)cc1OCC the results were TGFb SMAD3 inh -24%, HepG2 tox -15%, TDP1 cell noCPT inconclusive and DT40 TDP1 CPT -21%.
CN(C(=O)CC1C(=O)NCCN1Cc1cccc(C(F)(F)F)c1)C1CCOCC1 (centres undefined) was read as TGFb SMAD3 inh 0%, ATXN viability inactive, ATXN2 expr inh 10%, HepG2 tox 0%, TDP1 cell noCPT 11% and DT40 TDP1 CPT -5%.
Screening O=C(Cc1cccc(NC(=O)C2CCN(C(=O)C3CCC3)CC2)c1)Nc1cccc(C(=O)N2CCCC2)c1 returned TGFb SMAD3 inh -4%, ATXN viability inactive, ATXN2 expr inh -1%, HepG2 tox -28%, TDP1 cell noCPT 5% and DT40 TDP1 CPT -12%.
Screening COc1ccccc1N/C(=N/S(=O)(=O)c1ccc(Cl)cc1)c1ccccc1 returned TGFb SMAD3 inh 2%, ATXN viability inactive, ATXN2 expr inh -6%, HepG2 tox -9%, TDP1 cell noCPT inconclusive and DT40 TDP1 CPT -13%.
`COC(=O)c1c(C)cc(OC(=O)c2c(C)cc(O)c(C=O)c2O)c(C)c1O` gave TDP1 cell noCPT 4.1µM* and DT40 TDP1 CPT 5.8µM*.
For CCc1ccc2[nH]c(=O)c(CN(CC3CCCO3)C(=S)NCc3ccco3)cc2c1 (centres undefined) the results were TGFb SMAD3 inh inconclusive, ATXN viability inactive, ATXN2 expr inh -2%, HepG2 tox -17%, TDP1 cell noCPT inconclusive and DT40 TDP1 CPT 21µM*.
